# Where “and” joins values, the source holds several entries; their conditions need not be identical. Identical values can stand only once. Results filed as inconclusive are left out. A structure can be active in one record and inactive in another. Calls of active or inactive are those of the source. Rule for the calls: active = hit-call score of the fitted dose curve at least 0.9, where 1 is the maximum; inconclusive = response in the unintended direction; inactive = score below 0.9.
# What was measured:
# [1] = target: human Sirtuin 2 (SIRT2), SIRT2 (gene 22933) (UniProt Q8IXJ6); assay: NVS_ENZ_hSIRT2: NovaScreen (NVS) Enzymatic Assay for human Sirtuin 2 (SIRT2) (AID 2283217)
# Outline: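 Cell-free recombinant human SIRT2, fluorescent substrate with product separated by electrophoretic mobility shift, 1 hr. Screened in duplicate at 25 uM; hits rerun singly in concentration-response up to 50 uM, relative to DMSO.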
# [2] = target: human Protein Tyrosine Phosphatase Non-receptor Type 6 (PTPN6), PTPN6 (gene 5777) (UniProt P29350); assay: NVS_ENZ_hPTPN6: NovaScreen (NVS) Enzymatic Assay for human Protein Tyrosine Phosphatase Non-receptor Type 6 (PTPN6) (AID 2283210)
# Description: NVS_ENZ_hPTPN6 is a biochemical, single-readout assay that uses extracted gene-proteins from SF9 in a cell-free assay. Measurements were taken 1.33 hours after chemical dosing in a 384-well plate.NVS_ENZ_hPTPN6 is one of one assay component(s) measured or calculated from the NVS_ENZ_hPTPN6 assay. It is designed to make measurements of enzyme activity, a form of enzyme reporter, as detected with fluorescence intensity signals by Fluorescence and electrophoretic mobility shift technology.Data from the assay component NVS_ENZ_hPTPN6 was analyzed into 1 assay endpoint. This assay endpoint, NVS_ENZ_hPTPN6, was analyzed in the positive analysis fitting direction relative to DMSO as the negative control and baseline of activity. Using a type of enzyme reporter, loss-of-signal activity can be used to understand changes in the enzymatic activity as they relate to the gene PTPN6. Furthermore, this assay endpoint can be referred to as a primary readout, because this assay has produced multiple assay endpoints where this one serves a enzymatic activity function. To generalize the intended target to other relatable targets, this assay endpoint is annotated to the phosphatase intended target family, where the subfamily is non-receptor tyrosine phosphatase.
# Binding assays used specific radioligands (tritiated, iodinated) with non-radioactive competitive displacement ligands in agonist or antagonist protocols (as indicated) and various reference compounds and inhibitors to titrate specific binding to receptors and transporters. Most enzyme assays (CYPs, kinases, phosphatases, proteases, HDACs) used recombinant protein and specific substrates (fluorescence mostly, some colorimetric and radioactive) and inhibitors, followed by a biochemical separation of substrate and product. All assays for the biochemical HTS were initially run in duplicate at a single concentration (10 uM for CYP450 assays and 25 uM for all others). […] Each assay was run with positive and negative controls, and concurrent controls on every plate. […]
# [3] = target: human Protein Tyrosine Phosphatase Receptor Type B (PTPRB), PTPRB (gene 5787) (UniProt P23467); assay: NVS_ENZ_hPTPRB: NovaScreen (NVS) Enzymatic Assay for human Protein Tyrosine Phosphatase Receptor Type B (PTPRB) (AID 2283211)
# Outline: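 Recombinant human PTPRB with a fluorescent substrate, product separated by electrophoretic mobility shift; read 1 h after dosing. Primary screen in duplicate at 25 uM; actives then retested in concentration series; loss of signal versus DMSO.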
# [4] = target: human Protein Tyrosine Phosphatase Receptor Type F (PTPRF), PTPRF (gene 5792) (UniProt P10586); assay: NVS_ENZ_hPTPRF: NovaScreen (NVS) Enzymatic Assay for human Protein Tyrosine Phosphatase Receptor Type F (PTPRF) (AID 2283213)
# Outline: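 Cell-free fluorescence enzyme assay with recombinant protein and substrate; product separated by electrophoretic mobility shift. Read 1 h after dosing, single 25 uM duplicate screen, then concentration-response up to 50 uM; loss of signal vs DMSO.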
# [5] = target: human Protein Tyrosine Phosphatase Receptor Type M (PTPRM), PTPRM (gene 5797) (UniProt P28827); assay: NVS_ENZ_hPTPRM: NovaScreen (NVS) Enzymatic Assay for human Protein Tyrosine Phosphatase Receptor Type M (PTPRM) (AID 2283215)
# Outline: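 Cell-free recombinant PTPRM with fluorogenic substrate; product separated from substrate by electrophoretic mobility shift and read by fluorescence, 1.33 h after dosing. Primary screen single concentration (25 uM) in duplicate; actives retested in concentration series; loss of signal versus DMSO.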
# [6] = target: human Protein Tyrosine Phosphatase Non-receptor Type 9 (PTPN9), PTPN9 (gene 5780) (UniProt P43378); assay: NVS_ENZ_hPTPN9: NovaScreen (NVS) Enzymatic Assay for human Protein Tyrosine Phosphatase Non-receptor Type 9 (PTPN9) (AID 2283209)
# Outline: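 Sf9-expressed enzyme in a cell-free assay, fluorescence read 1.33 h after dosing with mobility-shift separation of substrate and product. Tested at 25 uM in duplicate, then up to 50 uM; signal loss versus DMSO.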
# [7] = target: human Protein Tyrosine Phosphatase Receptor Type C (PTPRC), PTPRC (gene 5788) (UniProt P08575); assay: NVS_ENZ_hPTPRC: NovaScreen (NVS) Enzymatic Assay for human Protein Tyrosine Phosphatase Receptor Type C (PTPRC) (AID 2283212)
# Outline: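 Yeast-extracted human PTPRC used in a cell-free colorimetric enzyme activity read-out, 1 h after dosing. Primary screen in duplicate at 25 uM; actives rerun in concentration-response up to 50 uM, DMSO as baseline.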
# [8] = target: human Rho Associated Coiled-coil Containing Protein Kinase 1 (ROCK1), ROCK1 (gene 6093) (UniProt Q13464); assay: NVS_ENZ_hROCK1: NovaScreen (NVS) Enzymatic Assay for human Rho Associated Coiled-coil Containing Protein Kinase 1 (ROCK1) (AID 2283214)
# Outline: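 Cell-free recombinant human ROCK1 activity assay; fluorescent substrate and product separated by electrophoretic mobility shift, read 1 h after dosing. Screened in duplicate at 25 uM; loss of signal versus DMSO baseline scored as inhibition.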
# [9] = target: human Raf-1 Proto-Oncogene, serine/threonine Kinase (RAF1), RAF1 (gene 5894) (UniProt P04049); assay: NVS_ENZ_hRAF1: NovaScreen (NVS) Enzymatic Assay for human Raf-1 Proto-Oncogene, serine/threonine Kinase (RAF1) (AID 2283216)
# Description: NVS_ENZ_hRAF1 is a biochemical, single-readout assay that uses extracted gene-proteins in a cell-free assay. Measurements were taken 1 hour after chemical dosing in a 384-well plate.NVS_ENZ_hRAF1 is one of one assay component(s) measured or calculated from the NVS_ENZ_hRAF1 assay. It is designed to make measurements of enzyme activity, a form of enzyme reporter, as detected with fluorescence intensity signals by Fluorescence and electrophoretic mobility shift technology.Data from the assay component NVS_ENZ_hRAF1 was analyzed into 1 assay endpoint. This assay endpoint, NVS_ENZ_hRAF1, was analyzed in the positive analysis fitting direction relative to DMSO as the negative control and baseline of activity. Using a type of enzyme reporter, loss-of-signal activity can be used to understand changes in the enzymatic activity as they relate to the gene RAF1. Furthermore, this assay endpoint can be referred to as a primary readout, because this assay has produced multiple assay endpoints where this one serves a enzymatic activity function. To generalize the intended target to other relatable targets, this assay endpoint is annotated to the kinase intended target family, where the subfamily is serine/threonine kinase.
# Binding assays used specific radioligands (tritiated, iodinated) with non-radioactive competitive displacement ligands in agonist or antagonist protocols (as indicated) and various reference compounds and inhibitors to titrate specific binding to receptors and transporters. Most enzyme assays (CYPs, kinases, phosphatases, proteases, HDACs) used recombinant protein and specific substrates (fluorescence mostly, some colorimetric and radioactive) and inhibitors, followed by a biochemical separation of substrate and product. All assays for the biochemical HTS were initially run in duplicate at a single concentration (10 uM for CYP450 assays and 25 uM for all others). Assay-chemical combinations meeting a pre-defined threshold (e.g., 30% inhibition and other criteria defined below) were then run in singleton concentration-response format with maximum concentration of 20 uM for CYPs and 50 uM for all others. Each assay was run with positive and negative controls, and concurrent controls on every plate. The follow-up (secondary) screen tested active chemical-pairs in concentration series, as well as a few additional assays not tested in the primary screen, some selected negative inactives, and several cases re-run in the concentration series for confirmatory purposes.
# [10] = target: human Sirtuin 1 (SIRT1), SIRT1 (gene 23411) (UniProt Q96EB6); assay: NVS_ENZ_hSIRT1: NovaScreen (NVS) Enzymatic Assay for human Sirtuin 1 (SIRT1) (AID 2283219)
# Outline: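 Cell-free recombinant SIRT1 with a fluorescent substrate; substrate and product separated by electrophoretic mobility shift and read by fluorescence intensity, 1 h after dosing. Primary screen at 25 uM in duplicate; hits re-run in concentration-response up to 50 uM, relative to DMSO.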
# Sequence of human Protein Tyrosine Phosphatase Non-receptor Type 9 (PTPN9), PTPN9 (gene 5780) (P43378 whole entry, looked up): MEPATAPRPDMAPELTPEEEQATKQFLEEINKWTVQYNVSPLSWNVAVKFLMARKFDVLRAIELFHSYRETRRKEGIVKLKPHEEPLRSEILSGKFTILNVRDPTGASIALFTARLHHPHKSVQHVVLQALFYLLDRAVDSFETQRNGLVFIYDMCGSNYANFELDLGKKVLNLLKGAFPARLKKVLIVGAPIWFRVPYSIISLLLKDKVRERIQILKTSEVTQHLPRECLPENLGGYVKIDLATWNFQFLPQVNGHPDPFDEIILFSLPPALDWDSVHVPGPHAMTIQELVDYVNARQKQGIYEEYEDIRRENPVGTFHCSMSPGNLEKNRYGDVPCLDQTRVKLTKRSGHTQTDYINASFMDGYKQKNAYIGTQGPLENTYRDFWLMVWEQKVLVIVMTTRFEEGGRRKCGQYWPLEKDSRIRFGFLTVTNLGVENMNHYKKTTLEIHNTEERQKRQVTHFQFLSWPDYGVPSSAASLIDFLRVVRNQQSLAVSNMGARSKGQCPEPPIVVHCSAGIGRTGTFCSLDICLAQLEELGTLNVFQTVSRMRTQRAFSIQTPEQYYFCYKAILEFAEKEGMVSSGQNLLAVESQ
# Sequence of human Protein Tyrosine Phosphatase Receptor Type B (PTPRB), PTPRB (gene 5787) (P23467 whole entry, looked up): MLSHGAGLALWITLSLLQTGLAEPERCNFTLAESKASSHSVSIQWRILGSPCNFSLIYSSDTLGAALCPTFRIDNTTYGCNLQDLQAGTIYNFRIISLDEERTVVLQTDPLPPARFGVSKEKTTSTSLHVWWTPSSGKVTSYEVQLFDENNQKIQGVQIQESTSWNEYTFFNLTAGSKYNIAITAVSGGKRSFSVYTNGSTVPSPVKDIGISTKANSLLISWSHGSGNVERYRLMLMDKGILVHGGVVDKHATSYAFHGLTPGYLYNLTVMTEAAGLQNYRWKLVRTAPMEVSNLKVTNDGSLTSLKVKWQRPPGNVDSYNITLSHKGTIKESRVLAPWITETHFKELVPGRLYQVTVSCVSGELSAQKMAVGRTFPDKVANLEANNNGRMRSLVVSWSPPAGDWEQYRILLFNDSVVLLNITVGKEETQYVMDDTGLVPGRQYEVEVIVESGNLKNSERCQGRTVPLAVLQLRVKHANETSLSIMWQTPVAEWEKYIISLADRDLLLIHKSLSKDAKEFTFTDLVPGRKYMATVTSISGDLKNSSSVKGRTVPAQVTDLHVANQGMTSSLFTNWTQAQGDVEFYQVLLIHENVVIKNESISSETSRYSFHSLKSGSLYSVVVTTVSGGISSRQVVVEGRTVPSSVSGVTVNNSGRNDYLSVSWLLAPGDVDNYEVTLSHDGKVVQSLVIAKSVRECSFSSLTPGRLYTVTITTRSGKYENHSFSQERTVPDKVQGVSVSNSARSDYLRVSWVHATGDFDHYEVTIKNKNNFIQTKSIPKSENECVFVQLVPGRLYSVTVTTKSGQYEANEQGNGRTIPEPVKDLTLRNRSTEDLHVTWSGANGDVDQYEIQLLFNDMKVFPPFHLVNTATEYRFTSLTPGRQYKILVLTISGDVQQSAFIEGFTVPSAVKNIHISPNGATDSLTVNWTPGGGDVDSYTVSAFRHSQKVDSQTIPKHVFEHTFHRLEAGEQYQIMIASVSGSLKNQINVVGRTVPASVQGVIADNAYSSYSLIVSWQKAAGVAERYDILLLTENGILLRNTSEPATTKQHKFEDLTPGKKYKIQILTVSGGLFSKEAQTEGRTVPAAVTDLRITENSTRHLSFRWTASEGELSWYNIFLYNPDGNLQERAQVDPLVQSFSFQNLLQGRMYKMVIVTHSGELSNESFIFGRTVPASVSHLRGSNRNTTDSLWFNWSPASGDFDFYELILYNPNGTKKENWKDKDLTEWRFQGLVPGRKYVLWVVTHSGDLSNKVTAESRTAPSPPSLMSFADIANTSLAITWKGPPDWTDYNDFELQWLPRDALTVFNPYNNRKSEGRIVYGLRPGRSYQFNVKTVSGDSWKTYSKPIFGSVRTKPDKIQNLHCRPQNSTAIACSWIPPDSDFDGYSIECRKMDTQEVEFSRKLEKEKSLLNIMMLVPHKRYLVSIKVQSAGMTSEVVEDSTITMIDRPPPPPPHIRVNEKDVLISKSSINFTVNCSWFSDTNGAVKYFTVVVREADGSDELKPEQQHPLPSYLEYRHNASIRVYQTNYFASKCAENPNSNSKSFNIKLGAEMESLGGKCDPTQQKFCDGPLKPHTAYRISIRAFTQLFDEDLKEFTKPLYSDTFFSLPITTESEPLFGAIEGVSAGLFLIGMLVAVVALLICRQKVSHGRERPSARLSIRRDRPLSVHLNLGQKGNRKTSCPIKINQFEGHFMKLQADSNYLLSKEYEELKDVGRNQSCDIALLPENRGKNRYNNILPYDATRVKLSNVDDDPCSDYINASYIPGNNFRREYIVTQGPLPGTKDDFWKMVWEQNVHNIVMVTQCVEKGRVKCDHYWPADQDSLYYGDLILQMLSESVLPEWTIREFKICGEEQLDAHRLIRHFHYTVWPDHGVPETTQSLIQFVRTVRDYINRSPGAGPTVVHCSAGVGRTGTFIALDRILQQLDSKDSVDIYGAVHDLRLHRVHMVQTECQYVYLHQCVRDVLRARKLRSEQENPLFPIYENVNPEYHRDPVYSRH
# Sequence of human Sirtuin 1 (SIRT1), SIRT1 (gene 23411) (Q96EB6 whole entry, looked up): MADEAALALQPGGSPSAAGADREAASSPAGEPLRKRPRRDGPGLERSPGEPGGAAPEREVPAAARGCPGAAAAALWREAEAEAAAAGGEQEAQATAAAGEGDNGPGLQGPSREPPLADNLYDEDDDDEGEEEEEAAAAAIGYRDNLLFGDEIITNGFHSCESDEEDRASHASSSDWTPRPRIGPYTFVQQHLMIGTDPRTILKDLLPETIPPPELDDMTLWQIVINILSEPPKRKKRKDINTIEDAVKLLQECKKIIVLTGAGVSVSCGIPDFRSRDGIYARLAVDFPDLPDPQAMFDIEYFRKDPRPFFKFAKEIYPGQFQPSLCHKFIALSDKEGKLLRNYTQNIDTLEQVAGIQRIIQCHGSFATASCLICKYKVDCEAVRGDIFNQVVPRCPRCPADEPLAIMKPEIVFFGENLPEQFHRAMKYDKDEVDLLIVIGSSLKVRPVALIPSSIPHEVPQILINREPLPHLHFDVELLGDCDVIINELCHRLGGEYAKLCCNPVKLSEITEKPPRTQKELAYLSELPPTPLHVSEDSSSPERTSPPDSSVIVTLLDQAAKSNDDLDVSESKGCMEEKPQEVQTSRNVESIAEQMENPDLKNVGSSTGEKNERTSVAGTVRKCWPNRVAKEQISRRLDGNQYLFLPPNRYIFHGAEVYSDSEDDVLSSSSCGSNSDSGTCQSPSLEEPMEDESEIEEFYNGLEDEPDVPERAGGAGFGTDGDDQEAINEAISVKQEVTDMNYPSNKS
# Sequence of human Sirtuin 2 (SIRT2), SIRT2 (gene 22933) (Q8IXJ6 whole entry, looked up): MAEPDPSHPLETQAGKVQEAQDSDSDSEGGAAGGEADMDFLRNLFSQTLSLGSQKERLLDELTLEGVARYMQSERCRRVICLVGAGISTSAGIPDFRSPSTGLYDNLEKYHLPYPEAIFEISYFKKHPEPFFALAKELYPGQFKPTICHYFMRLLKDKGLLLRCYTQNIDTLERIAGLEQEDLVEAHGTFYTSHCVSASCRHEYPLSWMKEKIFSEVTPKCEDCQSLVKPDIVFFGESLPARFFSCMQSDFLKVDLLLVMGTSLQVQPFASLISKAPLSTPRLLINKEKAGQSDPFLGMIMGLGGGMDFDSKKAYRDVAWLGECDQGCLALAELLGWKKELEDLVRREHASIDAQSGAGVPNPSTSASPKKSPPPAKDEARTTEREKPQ
# Sequence of human Rho Associated Coiled-coil Containing Protein Kinase 1 (ROCK1), ROCK1 (gene 6093) (Q13464 whole entry, looked up): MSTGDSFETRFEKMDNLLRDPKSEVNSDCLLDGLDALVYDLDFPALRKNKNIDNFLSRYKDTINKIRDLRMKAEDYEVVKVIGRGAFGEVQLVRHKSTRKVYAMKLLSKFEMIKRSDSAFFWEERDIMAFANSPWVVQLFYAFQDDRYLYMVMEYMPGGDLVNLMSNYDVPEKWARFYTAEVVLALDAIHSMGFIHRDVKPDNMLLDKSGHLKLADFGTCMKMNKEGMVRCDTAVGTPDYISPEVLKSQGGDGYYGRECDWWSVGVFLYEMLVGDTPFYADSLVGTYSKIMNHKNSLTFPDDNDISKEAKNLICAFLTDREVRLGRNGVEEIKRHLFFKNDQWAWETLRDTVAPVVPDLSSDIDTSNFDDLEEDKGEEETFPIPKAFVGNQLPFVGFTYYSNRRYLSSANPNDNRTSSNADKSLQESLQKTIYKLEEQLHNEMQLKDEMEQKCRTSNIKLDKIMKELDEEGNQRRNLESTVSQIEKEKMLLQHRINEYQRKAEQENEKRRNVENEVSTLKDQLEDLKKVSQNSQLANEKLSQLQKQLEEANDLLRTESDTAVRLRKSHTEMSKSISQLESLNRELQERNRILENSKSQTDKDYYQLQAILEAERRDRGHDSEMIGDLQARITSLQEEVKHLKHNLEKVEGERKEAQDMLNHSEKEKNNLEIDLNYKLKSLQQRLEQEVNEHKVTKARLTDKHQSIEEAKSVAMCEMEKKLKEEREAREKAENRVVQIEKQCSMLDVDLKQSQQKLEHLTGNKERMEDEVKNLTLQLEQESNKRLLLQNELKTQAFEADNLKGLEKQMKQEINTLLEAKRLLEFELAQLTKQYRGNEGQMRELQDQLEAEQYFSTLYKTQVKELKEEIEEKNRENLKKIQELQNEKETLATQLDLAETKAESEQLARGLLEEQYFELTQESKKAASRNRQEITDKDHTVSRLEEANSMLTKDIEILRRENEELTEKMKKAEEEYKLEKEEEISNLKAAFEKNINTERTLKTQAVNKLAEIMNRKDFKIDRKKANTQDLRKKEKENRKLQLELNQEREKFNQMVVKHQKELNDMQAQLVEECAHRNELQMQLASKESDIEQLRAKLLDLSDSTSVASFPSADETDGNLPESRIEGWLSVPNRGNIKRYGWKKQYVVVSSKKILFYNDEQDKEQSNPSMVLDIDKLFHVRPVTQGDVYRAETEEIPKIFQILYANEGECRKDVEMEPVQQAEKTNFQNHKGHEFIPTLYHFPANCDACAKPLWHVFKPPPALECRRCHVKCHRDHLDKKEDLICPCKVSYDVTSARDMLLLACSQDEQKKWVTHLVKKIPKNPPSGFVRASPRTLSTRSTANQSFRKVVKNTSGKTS
compound,measurement,setting,value
FC(F)C(F)(F)OCC(Cn1cncn1)c1ccc(Cl)cc1Cl (centres undefined),AC50,[1],14.6 µM (active)
S=C1NCCN1,outcome,[2],inactive
same,outcome,[3],inactive
same,outcome,[4],inactive
Nc1c(Cl)cc([N+](=O)[O-])cc1Cl,outcome,[5],inactive
CN(C)[C@@H]1C(=O)C(C(N)=O)=C(O)[C@@]2(O)C(=O)C3=C(O)c4c(O)cccc4[C@@](C)(O)[C@H]3[C@H](O)[C@@H]12,AC50,[6],2.57 µM (active)
same,AC50,[2],41.4 µM (active)
same,AC50,[3],29.7 µM (active) and 10.1 µM (active)
same,outcome,[3],inactive
same,AC50,[7],11.4 µM (active)
same,outcome,[8],inactive
same,AC50,[9],11.1 µM (active)
CCCOCC(=Nc1ccc(Cl)cc1C(F)(F)F)n1ccnc1,outcome,[9],inactive
CN(C)NC(=O)CCC(=O)O,outcome,[9],inactive
O=C(O)c1cc(Oc2ccc(C(F)(F)F)cc2Cl)ccc1[N+](=O)[O-],outcome,[1],inactive
CCCCOC(=O)c1ccccc1C(=O)O,outcome,[2],inactive
CC(=NC#N)N(C)Cc1ccc(Cl)nc1,outcome,[4],inactive
COP(=O)(OC)OC(Br)C(Cl)(Cl)Br (centres undefined),outcome,[5],inactive
same,AC50,[10],15.8 µM (active)
CCCCSP(=O)(SCCCC)SCCCC,outcome,[4],inactive
CC1(C(=O)Nc2ccc(O)c(Cl)c2Cl)CCCCC1,outcome,[8],inactive
same,outcome,[5],inactive
CCC(=O)Nc1ccc(Cl)c(Cl)c1,outcome,[8],inactive
N#CSCSC#N,outcome,[6],inactive
same,outcome,[5],inactive
same,AC50,[10],11.3 µM (active)
CCOP(=S)(OCC)OC(Cl)C(Cl)(Cl)Cl (centres undefined),AC50,[6],12.7 µM (active)
CCCOc1nn(C(=O)NS(=O)(=O)c2ccccc2C(=O)OC)c(=O)n1C,outcome,[9],inactive
CN(C)C(=O)Nc1cccc(C(F)(F)F)c1,outcome,[9],inactive
CNC(=O)ON=C(SC)C(=O)N(C)C,outcome,[8],inactive
CC[C@H](C)[C@H]1O[C@]2(C=C[C@@H]1C)C[C@@H]1C[C@@H](C/C=C(\C)[C@@H](O[C@H]3C[C@H](OC)[C@@H](O[C@H]4C[C@H](OC)[C@@H](NC)[C@H](C)O4)[C@H](C)O3)[C@@H](C)/C=C/C=C3\CO[C@@H]4[C@H](O)C(C)=C[C@@H](C(=O)O1)[C@]34O)O2,AC50,[5],9.67 µM (active)
same,AC50,[1],25 µM (active)
same,outcome,[10],inactive
O=[N+]([O-])c1cc(C(F)(F)F)c(Cl)c([N+](=O)[O-])c1Nc1ncc(C(F)(F)F)cc1Cl,outcome,[5],inactive
